Screening results as filed in PubChem.
Peg3 promoter: Peg3 promoter-driven luciferase inhibitors, primary screen, cell-based, HeLa, luciferase luminescence; HeLa PEG-Prom luciferase reporter, overnight; inhibition, % at 20 µM; 360,000 compounds, 1.7% hits;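 active = inhibition of at least 50% at 20 µM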
CF NFkB inh: inhibitors of PAF-induced NF-kB signaling, primary screen, cell-based, GFP fluorescence, uHTS; inhibition, % at 5 µM; 360,000 compounds, 0.86% hits; AID 588850, 2011; KKLEB NF-kB-GFP reporter, GFP fluorescence overnight;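 active = at least 50% inhibition at 5 µM, scaled per plate between neutral and stimulator controls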;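 also: PAF is a Pseudomonas aeruginosa culture filtrate used as stimulus; plate controls were PAF-stimulated DMSO wells for no effect and unstimulated DMSO wells for full effect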
MITF TRPM1 inh: inhibitors of MITF-dependent TRPM1 promoter reporter, primary screen, cell-based, SK-MEL-5, single point, luciferase; 330,000 compounds, 0.83% hits; inhibition, % at 12.5 µM; AID 488899, 2010; SK-MEL-5 TRPM1 promoter luciferase, 24 h;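 active = mean inhibition across replicates of 60% or more, whatever share of single replicates reaches that level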
HIF-2a block: HIF-2a reporter inhibitors, primary screen, luminescence, 786-0 RCC cells | 786-0 RCC cells HIF-2a reporter, luciferase luminescence, overnight | inhibition, % at 18.8 µM | 360,000 compounds, 0.72% hits | AID 624352, 2012;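 active = inhibition of the luminescence signal of 40% or more relative to plate controls, in a single-dose primary screen at 18.75 µM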
Shn3 inh set2: reduction of Shn3 3'UTR firefly luciferase signal, primary screen, Schnurri-3 inhibitor project, cell-based, Clone20 osteoblasts, set 2. Clone20 osteoblast Shn3 3'UTR firefly luciferase, 24 h. inhibition, % at 12.5 µM. 360,000 compounds, 0.52% hits;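 active = mean inhibition of at least 75% with every replicate also reaching 75%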;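 also: 0% = median of neutral control wells and 100% = pilot-screen positive control compound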
KKLEB tox: cytotoxicity in KKLEB CF airway cells, primary screen, cytotoxicity control for CF NF-kB inhibitor project, cell-based, uHTS, fluorescence assay plates; AID 602141, 2011; KKLEB CF airway cells viability, ATPlite luminescence, overnight; stronger effect = lower value; cells stimulated with P. aeruginosa culture filtrate; activity change (cytotoxicity), % at 5 µM; 360,000 compounds, 0.36% hits;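 active = corrected activity change at or below -50% at 5 µM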
Numbers without * were called inactive. The list is not random: actives were taken first. Their share in the collection is about 2.7%.

Results for Cc1oc(=O)c(NC(=O)c2ccc(Cl)cc2)cc1C(=O)c1ccccc1 ?
Peg3 promoter: -13; CF NFkB inh: -7; MITF TRPM1 inh: -4; HIF-2a block: -35; Shn3 inh set2: 94*; KKLEB tox: -2

What do the screens show for `CCCCNC(=O)c1nc(C2CCNCC2)oc1-c1cccc(C(F)(F)F)c1`?
HIF-2a block: -8

How did O=C(c1cc(C2CCCCN2S(=O)(=O)c2ccc(F)cc2F)on1)N1CCOCC1 (stereo unspecified) do in these assays?
Peg3 promoter: 9; CF NFkB inh: -13; HIF-2a block: 11; Shn3 inh set2: 5; KKLEB tox: 4

What do the screens show for `CCN(CC)c1ccc(-c2c(C#N)c(N)nc(OC)c2C#N)cc1`?
Peg3 promoter: 53*; CF NFkB inh: 12; MITF TRPM1 inh: 5; HIF-2a block: 12; Shn3 inh set2: 14; KKLEB tox: -22

How did COc1cc(OC)c(NC2=CC(=O)C(=O)c3ccccc32)cc1Cl do in these assays?
Peg3 promoter: 4; CF NFkB inh: 85*; MITF TRPM1 inh: 99*; HIF-2a block: 9; Shn3 inh set2: 42; KKLEB tox: -21

Results for O=C(O)c1cccc(-c2nnn(Cc3ccccc3)n2)c1 ?
Peg3 promoter: -113; CF NFkB inh: -2; MITF TRPM1 inh: -7; HIF-2a block: -27; Shn3 inh set2: -50; KKLEB tox: 4

Results for CC(NC(=O)/C(C#N)=C/c1ccc([N+](=O)[O-])o1)c1ccccc1 (stereo unspecified) ?
Peg3 promoter: 103*; CF NFkB inh: -52; MITF TRPM1 inh: 58; HIF-2a block: 78*; Shn3 inh set2: 94*; KKLEB tox: 18

Results for Cc1cccc(C)c1NC(=O)CN(C)C(=O)c1cc(S(=O)(=O)N(C)C)ccc1N1CCCC1 ?
Peg3 promoter: -1; CF NFkB inh: 16; MITF TRPM1 inh: -4; HIF-2a block: 7; Shn3 inh set2: 87*; KKLEB tox: -16

How did CC1(Oc2ccc3ccccc3c2)CCN(Cc2cccn2-c2nccs2)C1 (stereo unspecified) do in these assays?
Peg3 promoter: 14; CF NFkB inh: 18; HIF-2a block: 18; Shn3 inh set2: 10; KKLEB tox: -4

What do the screens show for `COc1ccc(N=Nc2cc(-c3ccccc3)ccc2O)cc1`?
Peg3 promoter: -47; CF NFkB inh: -21; MITF TRPM1 inh: -1; HIF-2a block: -73; Shn3 inh set2: -9; KKLEB tox: 10

What do the screens show for `COC(=O)/C=C1\OCc2cccc(C)c21`?
HIF-2a block: -27

What do the screens show for `Cc1ccccc1OCc1nc2ccccc2c(=O)n1/N=C/c1cn[nH]c1-c1ccc(Br)cc1`?
Peg3 promoter: 61*; CF NFkB inh: 31; MITF TRPM1 inh: -17; HIF-2a block: -5; Shn3 inh set2: -35; KKLEB tox: -12
